# Laboratory results: PubChem BioAssay AID488969 (Vanderbilt High Throughput Screening Facility, 2010)
# Whole data set: some 110,000 compounds, median “z-score” near -0.1, cut for the highest 2% near 2. This excerpt belongs to a sample that is enriched for the highest values. Calls of active or inactive are those of the source.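 Rule for the calls: active = z-score in the third read window above 3 or below -3; inactive = the rest.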
# Molecular target: Metabotropic glutamate receptor 8 (Rattus norvegicus) (UniProt P70579)
# Sequence (P70579 whole entry, looked up): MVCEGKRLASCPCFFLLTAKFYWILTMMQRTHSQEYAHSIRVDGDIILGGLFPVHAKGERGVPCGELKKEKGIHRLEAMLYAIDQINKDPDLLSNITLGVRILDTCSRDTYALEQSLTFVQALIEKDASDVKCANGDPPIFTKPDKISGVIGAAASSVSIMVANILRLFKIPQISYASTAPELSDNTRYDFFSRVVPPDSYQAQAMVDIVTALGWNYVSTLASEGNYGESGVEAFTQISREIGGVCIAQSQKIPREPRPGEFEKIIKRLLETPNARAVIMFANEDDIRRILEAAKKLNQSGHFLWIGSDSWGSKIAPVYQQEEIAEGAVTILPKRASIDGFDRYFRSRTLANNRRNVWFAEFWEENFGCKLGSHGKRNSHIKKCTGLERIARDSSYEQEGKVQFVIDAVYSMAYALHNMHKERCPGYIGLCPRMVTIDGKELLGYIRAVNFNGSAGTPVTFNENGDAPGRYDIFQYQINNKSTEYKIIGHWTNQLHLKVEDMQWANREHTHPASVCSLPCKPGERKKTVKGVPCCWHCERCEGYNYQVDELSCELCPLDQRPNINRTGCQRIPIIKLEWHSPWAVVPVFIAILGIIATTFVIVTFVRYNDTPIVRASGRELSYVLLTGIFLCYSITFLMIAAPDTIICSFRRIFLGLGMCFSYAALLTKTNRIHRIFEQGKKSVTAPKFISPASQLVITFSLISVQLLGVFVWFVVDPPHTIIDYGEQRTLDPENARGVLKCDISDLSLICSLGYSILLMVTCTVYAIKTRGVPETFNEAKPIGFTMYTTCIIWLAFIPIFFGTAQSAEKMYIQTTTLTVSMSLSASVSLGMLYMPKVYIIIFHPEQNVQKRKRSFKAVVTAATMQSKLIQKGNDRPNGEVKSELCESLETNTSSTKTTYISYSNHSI
# Test: rat mGluR8 modulators via GIRK flux, primary screen, cell-based, thallium flux, HTS (AID 488969)
# Details: HEK293 rat mGluR8, GIRK (G protein-gated inwardly rectifying potassium channel) thallium flux, FluoZin2; at 10 µM; stronger effect = higher value; submaximal glutamate (EC20) added with thallium
row,SMILES,z-score
1,O=C(Nc1ccccc1)Nc1ccccn1,0.139
2,O=C(NCc1ccco1)c1cnn2c(C(F)(F)F)cc(-c3ccccc3)nc12,-0.67
3,C/C=C/c1ccc(OCCCNCC(C)O)c(OC)c1 (stereo not given),1.74
4,O=c1[nH]cnc2c1nc(SCc1ccccc1)n2C1OC(CO)C(O)C1O (stereo not given),1.45
5,COC(=O)C(NC(=O)c1ccccc1Cl)(Nc1ncc(S(=O)(=O)c2ccc([N+](=O)[O-])cc2)s1)C(F)(F)F (stereo not given),-0.242
6,CN1C(=O)/C(=C/c2ccc3c(c2)OCO3)N=C1c1ccccc1,0.393
7,S=C(Nc1ccccc1)Nc1nc2ccccc2n1CCOc1ccc(Cl)cc1,1.72
8,CCc1cccc(NC(=O)CSC2=NS(=O)(=O)c3ccccc32)c1,3.52 (active)
9,Cc1cccc(NC(=S)NC(=O)/C=C/c2ccco2)n1,0.626
10,C=C(C)C1CC=C(C)/C(=N\NC(=S)Nc2ccc(C)cc2)C1 (stereo not given),0.799
11,CCOc1ccc(Nc2oc(-c3ccccc3Cl)nc2C#N)cc1,-0.217
12,CN=c1scc(-c2cccs2)n1/N=C/c1ccccc1O,0.0374
13,Cc1cc(/C=C2\SC(=S)NC2=O)c(C)n1C,-0.121
14,CCn1c(CNC(=O)c2cccc(C)c2)nnc1SCC(=O)NC1CCCCC1C (stereo not given),0.161
15,N#Cc1cn(-c2ccccc2)nc1-c1ccco1,-0.0798
16,CN(C(=S)Nc1ccc(SC(F)F)cc1)c1ccc(O)cc1,0.142
17,CCCCCOc1ccc(C(=O)C(c2ccccc2)N2CCOCC2)cc1 (stereo not given),0.204
18,O=C(CCCn1c(=S)[nH]c2ccccc2c1=O)N1CCCCC1,1.44
19,O=c1c(O)c(-c2cccs2)oc2ccc(Cl)cc12,14.1 (active)
20,COc1cc(SC#N)ccc1N=Cc1c(C)[nH]n(-c2ccc(C)cc2C)c1=O,-0.204
21,Cc1ccc2nsnc2c1S(=O)(=O)NC1CC1,0.516
22,COc1ccc(CNC(=O)CCCOc2cc(=O)n(C)c3ccccc23)cc1,0.0421
23,CC1CCc2c(sc(NC(=O)COC(=O)c3ccccc3NCc3ccco3)c2C#N)C1 (stereo not given),-0.152
24,N=c1c2c(-c3ccccc3)c(-c3ccccc3)n(Cc3ccccc3)c2ncn1CCO,0.392
25,COc1ccc(/C=C2\CCCC(C(=O)C(F)(F)F)=C2O)cc1,2.59
26,O=C(Nc1nc(-c2ccc(Cl)s2)cs1)c1ccccc1,0.171
27,CC(C)c1ccc(OCC(=O)Nc2ccc(OC(F)(F)F)cc2)cc1,-0.173

row,SMILES,z-score
1,Cc1ccc(-c2nnn(CC(=O)NC3CCN(Cc4ccccc4)CC3)n2)cc1,0.381
2,CC(=O)/C=C/c1ccc2ccccc2n1,0.038
3,Cc1ccc(C(=O)N/C(=C\c2ccc(-c3ccc(Br)cc3)o2)C(=O)NC2CCS(=O)(=O)C2)cc1 (stereo not given),-0.13
4,CCc1ccc2nc(NC(=O)c3cc(C)on3)sc2c1,10.1 (active)
5,CCc1ccc(-c2nc(-c3ccncc3)no2)cc1,2.31
6,O=C(NCC(=O)N(c1ccccc1)C(C(=O)NC1CCCC1)c1ccncc1)c1ccco1 (stereo not given),-0.115
7,CCS(=O)(=O)N1CCN(c2ccc(Cl)cc2[N+](=O)[O-])CC1,0.325
8,COc1cc(S(=O)(=O)N(Cc2ccccn2)Cc2ccco2)ccc1-n1cnnn1,-0.493
9,Cc1cc(-c2n[nH]c(=S)n2/N=C/c2sccc2C)n[nH]1,-0.362
10,CSc1nc(N2CCOCC2)c2c(c1C#N)CC(C)(C)OC2,2.16
11,O=C(Nc1ccccc1N1CCOCC1)c1ccccc1[N+](=O)[O-],-0.093
12,CC(C)N1C(=S)SC(C)(C)C1NO (stereo not given),-0.154
13,Cc1ccc(OCCSc2nnc(-c3ccncc3)n2C)cc1,-0.157
14,CCCC(=O)NC(=S)Nc1ccccc1C(=O)OC,0.0764
15,C=CCNc1nc(-c2ccccc2)c(C(=O)OCC)cc1C#N,-0.303
16,Cc1cc(-c2n[nH]c(=S)n2/N=C/c2cccs2)n[nH]1,-0.233
17,CCOc1cc(N2CCOCC2)c(OCC)cc1NC(=O)Cc1cccc2ccccc12,-0.178
18,CCOC(=O)CSc1nnc(NC(=O)c2cccc([N+](=O)[O-])c2C)s1,0.774
19,COc1ccccc1NC(=O)Cc1c(F)cccc1Cl,-0.193
20,COc1ccc(OCc2ccc(C(=O)NN)cc2)cc1,0.222
21,CC(c1ccc(Cl)cc1)n1c(-c2ccc3ccccc3n2)n[nH]c1=S (stereo not given),7.23 (active)
22,COc1cc(CNC2CCCC2)cc(Cl)c1OCc1ccccc1F,2.5
23,CCNc1nc(NCC)n2c(SC(C(=O)Nc3cc(C)ccc3OC)c3ccccc3)nnc2n1 (stereo not given),-0.463
24,COc1ccc(Oc2nc(C(F)(F)F)nc3ccccc23)cc1,-0.576
25,O=C(CCCn1c(=S)[nH]c2cc3c(cc2c1=O)OCO3)N1CCN(C2CCCCC2)CC1,-0.008
26,CCOc1ccccc1-c1nc(C(N)=O)c2[nH]c(=O)n(-c3cccc(C)c3)c2n1,-1.43
27,CC(C)CCNC(=O)CSc1nc2ccsc2c(=O)n1NC(=O)c1ccccc1,-0.0204

row,SMILES,z-score
1,CCN(CC)CCn1c(=S)[nH]c2cc3c(cc2c1=O)OCO3,-0.565
2,O=c1c2ccccc2[nH]c(=S)n1C1CCCCC1,12.5 (active)
3,Cc1ccc(S(=O)(=O)NCCNC(=O)C2CCCNC2=O)cc1 (stereo not given),2.41
4,O=c1c2c(nc3c(-c4ccccc4)c[nH]n13)CCC2,-0.819
5,Oc1[nH]c2ccccc2c1N=NC(=S)NCCc1ccccc1,3.06 (active)
6,CCOC(=O)C(CCOc1cccc(CC)c1)C(=O)OCC,-0.709
7,COc1ccc(NS(=O)(=O)c2c(C)n(C)c(=O)n(C)c2=O)cc1OC,-0.0428
8,CCCCn1c(SCC(=O)OCC)nc2c1c(=O)[nH]c(=O)n2C,-0.555
9,CCCCN(CC)CCCNC(=O)CS(=O)(=O)Cc1nc(-c2cccc(OC)c2)oc1C,3.63 (active)
10,CCNC(=S)N/N=C/c1cc(C)ccc1C,2.43
11,CCc1cc2c(=O)c(Oc3ccccc3)c(C)oc2cc1O,0.432
12,CCOc1ccccc1N1CCN(C(=O)c2ccccc2)CC1,-1.51
13,CC(C)n1c2ccccc2c2nc3ccccc3nc21,-0.47
14,CCC(c1nnc(SCC(=O)Nc2ccc(Cl)cc2C(F)(F)F)n1C1CCCCC1)N(C)C (stereo not given),-0.456
15,COc1cc(/C=N\NC(=O)c2ccc(=O)[nH]n2)cc(OC)c1OC,0.00269
16,COc1ccc(C(CC(=O)Nc2ccc(F)cc2)c2ccccc2)cc1 (stereo not given),1.4
17,CCOc1cc(C(=O)OCC(=O)c2c(N)n(C)c(=O)n(C)c2=O)cc(OCC)c1OCC,-0.112
18,COC(=O)C1=NN(C(=O)c2ccc(Cl)cc2)C(O)(c2ccccc2)C1 (stereo not given),11.5 (active)
19,CCOC(=O)CSc1nnc(CNc2cccc(Cl)c2)n1-c1ccccc1,2.85
20,O=C(CCc1ccc(S(=O)(=O)N2CCOCC2)cc1)N1CCCC1,2.62
21,C/C(=N\NC(=O)c1cc(Cl)ccc1O)c1ccc(Br)s1,6.48 (active)
22,NC(=O)C1CCCN(C(=O)Nc2cccc3ccccc23)C1 (stereo not given),0.107
23,COc1cc2c(cc1NC(=O)Nc1ccc(C)cc1)oc1ccccc12,-0.398
24,O=C(c1cc2cc(Br)ccc2oc1=O)N1CCCC1,0.0138
25,CCN(CC)CCCNC(=O)c1cc(-c2ccc(O)cc2)on1,0.686
26,CN(C)/C=C1/N=C(c2ccccc2)OC1=O,-0.23
27,Cc1ccc(NC(=O)C(NC2CCCc3ccccc32)c2ccccc2)cc1Cl (stereo not given),-0.174

row,SMILES,z-score
1,COc1ccc2[nH]c3c(Cl)ncnc3c2c1,-0.502
2,O=S1(=O)CC(N2CCOCC2)c2ccccc21 (stereo not given),-0.0158
3,COc1ccc(C(=O)/C=C/c2cn(CN3CCN(C)CC3)c3ccccc23)cc1,-0.629
4,Cc1cccc(C)c1NC(=S)NNc1ncc(C(F)(F)F)cc1Cl,0.289
5,Cc1c(C#N)c2ncn(CC#N)c(=O)c2n1-c1ccccc1,3.28 (active)
6,CO/N=C/c1ccc(Sc2ccccc2)c([N+](=O)[O-])c1,-0.0163
7,COc1ccc(OC)c(NC(=O)CSc2nnc(Cn3nnc4ccccc43)n2C)c1,-0.116
8,Cn1cc(CCC(=O)NCc2ccc3c(c2)OCO3)c2ccccc21,3.75 (active)
9,CCN(CC)c1ccc(NS(=O)(=O)c2ccc3c(c2)oc(=O)n3C)c(C)c1,0.308
10,Cc1sc2ncnc(SCC(=O)c3ccc(Cl)s3)c2c1C,1.06
11,O=C(c1cncc(Br)c1)N1CCCc2ccccc21,0.0197
12,CCOC(=O)N1CCN(C(=O)c2cc3cc(Br)ccc3oc2=O)CC1,-0.271
13,S=c1[nH]nc(Cc2ccccc2)n1-c1ccccc1,0.938
14,Cc1cc(=O)[nH]c(SCC(=O)Nc2nc(-c3ccccc3)c(-c3ccccc3)o2)n1,-1.38
15,Cc1ccc(OC(=S)Nc2ccc(F)cc2)cc1,0.0616
16,CCn1c(=NC(=O)CSC(C)=O)sc2cc(F)ccc21,0.658
17,O=C(c1sc2ccccc2c1Cl)N(Cc1ccccc1)C1CCS(=O)(=O)C1 (stereo not given),1.16
18,CCOc1ccccc1Nc1ncccc1C(=O)N1CCCC1,1.1
19,O=[N+]([O-])c1ccc(-c2cn(-c3ccc(Cl)cc3)c(=S)[nH]2)cc1,2.83
20,Cc1cccc(-n2c(O)c(C=Nc3c(C)n(C)n(-c4ccccc4)c3=O)c3ccccc3c2=O)n1,-0.137
21,CN(C)S(=O)(=O)c1cccc(NC(=S)Nc2ccc(Cl)cc2Cl)c1,7.58 (active)
22,CCOC(=O)/C(C#N)=C/NC(=O)NC(C)(C)C,0.141
23,CCOCCCn1c(SCC(=O)NC(C)C)nc2ccccc2c1=O,0.328
24,O=C(NCCCCNC(=O)c1cccnc1)c1cccnc1,8.98 (active)
